In article PMC4336329 (PLoS ONE, 2015):
In all, about 310,000 compounds went through this assay and about 14,000 (4.5%) showed an effect of 50% or more. Effects have a minus sign here. This excerpt belongs to a sample that is enriched for strong results.

The compounds below were run against human ether-à-go-go-related gene (hERG) potassium channel (human, UniProt Q12809) (assay: primary screen, population patch clamp on CHO cells stably expressing hERG; higher = less effect of the substance).
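Further: peak tail current of the secondary pulse compared with the same well before compound.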

human ether-à-go-go-related gene (hERG) potassium channel, sequence (Q12809 whole entry, looked up): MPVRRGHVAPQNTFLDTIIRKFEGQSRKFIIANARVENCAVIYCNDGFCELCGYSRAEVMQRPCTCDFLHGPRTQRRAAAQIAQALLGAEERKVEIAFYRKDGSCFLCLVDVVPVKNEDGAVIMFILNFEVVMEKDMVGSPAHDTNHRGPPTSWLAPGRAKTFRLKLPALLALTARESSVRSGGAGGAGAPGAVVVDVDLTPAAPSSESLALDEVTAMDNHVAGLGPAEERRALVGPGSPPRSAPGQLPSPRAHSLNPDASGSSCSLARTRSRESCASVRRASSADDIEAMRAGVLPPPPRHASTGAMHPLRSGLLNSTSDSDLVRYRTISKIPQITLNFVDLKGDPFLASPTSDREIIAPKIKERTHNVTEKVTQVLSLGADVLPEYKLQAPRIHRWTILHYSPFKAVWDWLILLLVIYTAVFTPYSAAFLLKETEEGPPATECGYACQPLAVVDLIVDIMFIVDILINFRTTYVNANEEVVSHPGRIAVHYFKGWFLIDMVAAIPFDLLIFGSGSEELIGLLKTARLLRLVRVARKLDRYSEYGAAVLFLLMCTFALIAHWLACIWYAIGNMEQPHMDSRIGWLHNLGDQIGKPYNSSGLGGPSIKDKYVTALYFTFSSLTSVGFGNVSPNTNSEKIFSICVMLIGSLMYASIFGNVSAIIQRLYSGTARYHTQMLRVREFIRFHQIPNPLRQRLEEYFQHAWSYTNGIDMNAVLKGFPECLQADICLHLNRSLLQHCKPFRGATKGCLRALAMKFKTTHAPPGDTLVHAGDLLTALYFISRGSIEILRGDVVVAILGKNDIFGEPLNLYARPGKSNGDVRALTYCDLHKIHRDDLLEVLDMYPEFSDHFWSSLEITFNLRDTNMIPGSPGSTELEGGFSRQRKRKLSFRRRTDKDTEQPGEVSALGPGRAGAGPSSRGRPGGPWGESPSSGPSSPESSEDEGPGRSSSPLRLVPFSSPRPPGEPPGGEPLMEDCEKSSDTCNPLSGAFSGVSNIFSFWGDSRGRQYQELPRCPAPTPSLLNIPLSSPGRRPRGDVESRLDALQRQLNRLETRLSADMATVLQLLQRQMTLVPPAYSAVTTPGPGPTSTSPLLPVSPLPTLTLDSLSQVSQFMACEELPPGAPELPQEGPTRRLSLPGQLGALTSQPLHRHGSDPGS

Compound | hERG current change (%, negative = inhibition) at 10uM [%]
O=C(CN1CCN(C(=O)C2COc3ccccc3O2)CC1)Nc1ccccc1 (stereo not shown) | -66.2
CCCn1c(=O)n(C)c(=O)c2c(SCC(=O)NCC(c3ccccc3)N(C)C)nc(CC(C)C)nc21 (stereo not shown) | -66.1
O=C(NCCC(c1ccccc1)c1ccccc1)c1cccs1 | -14.2
CCOC(=O)N1CCC(NC(=O)c2cccc3c2C(=O)N(CCOC)C3)CC1 | -1.34
CC(=O)Nc1ccccc1-c1nc2ccc(C(=O)N3CCN(c4cc(C)ccc4C)CC3)cc2[nH]c1=O | -23.5
CCCC#CCN1CCN(C23CC4CC(CC(C4)C2)C3)CC1 | -16.1
CN(C)c1ccc(CNCCC(Cc2ccccc2)c2ccco2)cc1 (stereo not shown) | -52.3
CCOC(=O)c1c(CN2CCN(C)CC2)oc2ccc(O)cc12 | -38
Cc1sc(NC(=O)c2ccc(Br)s2)c(C(N)=O)c1C | 17.5
CN1CCN(C(=O)CN(C)S(=O)(=O)c2cc(Cl)ccc2Cl)CC1 | 4.23
O=C(CNC(=O)c1cccc(Br)c1)N/N=C/c1ccc[nH]1 | 22.5
Cc1cc(C)c(NC(=O)CSc2nnc(-c3ccncc3)n2Cc2ccco2)c(Cl)c1 | -52.7
O=C(NCCCN1CCN(c2ccccc2F)CC1)C1CCN(S(=O)(=O)c2cccs2)CC1 | -60.6
O=[N+]([O-])c1cc(-c2nc3nc4ccccc4nc3n2CCc2ccccc2)cc([N+](=O)[O-])c1 | 3.97
Cc1ccc(SCC(=O)NCc2ccncc2)cc1 | -6.77
O=C(NCc1cccnc1)c1cc(Sc2ccc(F)cc2F)nc2ccccc12 | -55.3
CN1C[C@@H]2C[C@@H](c3cccn3-c3ccccn3)N3CCC[C@@]23C1=O | -43.6
CC(NC(=S)Nc1ccc(Cl)cc1)C(c1ccccc1)N1CCOCC1 (stereo not shown) | -13
O=C(NCCCN1CCOCC1)c1ccc2ccccc2c1 | -2.68
O=C(CN1C(=O)c2cccnc2Oc2ccc(Cl)cc21)NC1CCCCC1 | -13.1
Cc1ccc(C)c(-n2c(SCC(=O)Nc3nonc3C)nnc2-c2ccoc2C)c1 | -61.2
COc1ccc(C2N(C(=O)C(F)(F)F)C(C)CN2S(=O)(=O)c2ccc(C)cc2)cc1 (stereo not shown) | 11.2
COc1ccc(-c2c[n+]3c(n2-c2ccccc2)SCC3)cc1OC.[Br-] | 4.92

Compound | hERG current change (%, negative = inhibition) at 10uM [%]
CCOc1ccc(C(=O)NC2CCN(C(=O)Nc3ccc(F)cc3)CC2)cc1 | 0.481
O=C(NCCc1ccccc1)c1ccc(NCC2CCCO2)c([N+](=O)[O-])c1 (stereo not shown) | -68.9
CCN(CC)S(=O)(=O)c1ccc(N2CCOCC2)c(NC(=O)COc2ccccc2C)c1 | 8.22
CN(c1ccccc1)S(=O)(=O)c1ccc(C(=O)NCC(c2ccco2)N2CCCCC2)cc1 (stereo not shown) | -12.1
CCN1CCN(c2ccccc2NC(=O)C(C)Oc2ccc(C(C)=O)cc2)CC1 (stereo not shown) | -51.6
CC(=O)n1cc(N(C(=O)CCl)c2ccccc2)c2ccccc21 | 1.19
O=C(COC(=O)c1nsc(Cl)c1Cl)NC1CCCCC1 | 17.1
COc1cc(N)c(Cl)cc1C(=O)NC1CN2CCC1CC2.Cl.O (stereo not shown) | -11.1
N#C/C(=C/c1cc(Br)cs1)C(=O)NCC1CCCO1 (stereo not shown) | -14.8
CCn1ccnc1CN(C)C(=O)CCc1nnc(CCC2CCCCC2)o1 | -27.7
CCCn1c(N)c(Sc2ccc(C)cc2)c(=O)n(CCC)c1=O | -14.3
CC(C)C[C@H](NC(=O)c1cc2cc(Cl)ccc2n1C)C(=O)N1CCC(C(=O)O)CC1 | 13.5
NNC(=O)c1c(O)c2cccc3c2n(c1=O)CCC3 | 22.4
CN(C)c1ccc(C(c2ccc(N(C)C)cc2)c2ccc([N+](=O)[O-])cc2)cc1 | 3.74
O=C(C[n+]1ccc(C(=O)N/N=C/c2ccc(Br)cc2)cc1)c1ccccc1.[Br-] | -63.6
C=CCOc1nc2c(c(=O)n(C)c(=O)n2C)n1Cc1ccccc1Cl | -6.73
Cc1ccc(NC(=O)c2ccc(NCCCN3CCC(C)CC3)c([N+](=O)[O-])c2)cc1F.Cl | -8.31
CN1CCN(S(=O)(=O)c2ccc(N(C)CC(=O)Nc3ccc(F)cc3)nc2)CC1 | -4.31
COc1ccc2nc(C)cc(N/N=C/c3ccccc3)c2c1 | -17.1
COc1ccc2cc(-c3ccccc3)ncc2c1 | 5.65
Cc1sc2nc(SCc3ccccc3)n(Cc3ccco3)c(=O)c2c1C | -2.09
Cc1cccc(-c2cc(C(=O)Nc3cccnc3)c3ccccc3n2)c1 | -21.2
Cc1ccc(C(=O)N2CCN(c3ccc([N+](=O)[O-])c(N4CCOCC4)c3)CC2)cc1 | -60

Compound | hERG current change (%, negative = inhibition) at 10uM [%]
COc1ccccc1OCC(=O)Nc1c2c(nn1-c1ccccc1)CS(=O)(=O)C2 | -8.22
O=C(CN1CCN(Cc2ccc(Cl)cc2)CC1)N/N=C/c1ccncc1 | -80.1
C=CCN1C(=O)S/C(=C/c2ccc(Sc3nc4ccccc4[nH]3)o2)C1=O | 3.61
C=CCc1ccccc1OCC(O)CN1CCN(CCN2C(=O)c3cccc4cccc(c34)C2=O)CC1.Cl (stereo not shown) | -57.8
COc1ccc(-c2nn(-c3ccccc3)cc2CNC(C)Cn2cncn2)c(F)c1 (stereo not shown) | -13
O=C(Cn1nnc(-c2ccc(CN3CCOCC3)cc2)n1)NC1CCCCC1 | -12.4
Cc1cc(C(=O)N/N=C/c2cc([N+](=O)[O-])ccc2O)c2ccccc2n1 | 6.35
Cc1ccc(-n2[nH]c(C)c(C=Nc3ccc(S(=O)(=O)N4CCOCC4)cc3)c2=O)c(C)c1 | -7.6
O=C(CSc1ccc(Cl)cc1)N1CCN(c2ncc(C(F)(F)F)cc2Cl)CC1 | -26
CCn1c(O)c(/C=N/NC(=O)c2ccccc2)c(=O)n(CC)c1=S | 13.6
CC1CCCN(CCC(=O)Nc2ccc(Br)cc2)C1.Cl (stereo not shown) | -57.6
CC(C)CCn1cnc2c(cnn2-c2ccc(F)cc2)c1=O | -3.95
COc1ccc(/C=C/C(=O)NCCc2nc3ccccc3[nH]2)cc1 | 26.4
CC(=O)Nc1ccc(S(=O)(=O)NC(C)c2ccccc2)cc1 (stereo not shown) | 13.2
O=C(CCS(=O)(=O)Cc1ccccc1)N1CCN(Cc2ccccc2)CC1 | -22.1
O=C(O)c1ccccc1SSc1ccccc1C(=O)O | 25.5
O=C(c1cccs1)N(CCN1CCCCC1)CC1CCCN(C2CCCC2)C1 (stereo not shown) | 1.03
CC(=O)/C(C[N+]1(C)CCCCC1)=N\O.[I-] | 16.4
COc1ccc(CN(CC2CCC(C(=O)O)CC2)C(=S)Nc2cc(C)cc(C)c2)cc1 (stereo not shown) | 19.6
CCN(c1ccc2c(c1)OCO2)S(=O)(=O)c1cc(Br)cc2c1N(C(=O)C1CC1)CC2 | 8.05
CSCCC(NC(=O)c1ccc([N+](=O)[O-])cc1Cl)C(=O)OCC(=O)N(C)C (stereo not shown) | -2.34
